Inhibition data for 27 molecules are collected here from ChEMBL document CHEMBL1157539, “Thousands of chemical starting points for antimalarial lead identification” (Nature, 2010).

Assay type in all cases: functional
The subject of test [1] is Plasmodium falciparum. Briefly: GSK_TCMDC: Inhibition of Plasmodium falciparum 3D7 in whole red blood cells, using parasite LDH activity as an index of growth. Test compounds present at 2uM.
Test [2] has as its system Plasmodium falciparum. As to the kind of experiment: GSK_TCMDC: Inhibition of Plasmodium falciparum Dd2 in whole red blood cells, using parasite LDH activity as an index of growth. Test compounds present at 2uM.
Test [3] deals with HepG2. As to the kind of experiment: GSK_TCMDC: Percent inhibition of human HepG2 cell line. Test compounds present at 10uM.

Usually Inhibition stands for the change of the read-out against control, counted positive when it falls. Low readings indicate little suppression, high ones strong suppression.

“And” between values parts separate entries of the source, which are not always exact repeats. Identical values can stand only once.

`CC[C@H]1CN2CC[C@@H]1C[C@H]2[C@H](O)c1ccnc2ccc(OC)cc12`: the results for the Inhibition in test [1], in test [2] and in test [3] were 100%, 61% and 0%, respectively.

With `CCOc1ccc2nccc([C@@H](O)[C@@H]3C[C@@H]4CCN3C[C@@H]4CC)c2c1.Cl` [ETHYLHYDROCUPREINE HYDROCHLORIDE], the figures for the Inhibition in test [1], in test [2] and in test [3] were 98%, 99% and 24%, respectively.

With `O=C(NC1CCC(CN2CCC(c3c[nH]c4ccccc34)CC2)CC1)c1[nH]c(=O)[nH]c(=O)c1F` (stereo unspecified), the Inhibition in test [1] turned out to be 99%; in test [2] it was 59%; in test [3] it was 5%.

Turning to `CSc1ccc(C[C@@H](C)NC[C@H](O)c2cccc(Cl)c2)cc1.Cl`, the figures for the Inhibition in test [1], in test [2] and in test [3] were 97%, 96% and 8%, respectively.

Turning to `CCCc1ccc2c(c1O)CCC(N(CCC)CCC)C2.Cl` (stereo unspecified), the Inhibition in test [1] was 90%; in test [2] it was 23%; in test [3], 0%.

Turning to `O=C(/C=C/c1ccc(Cl)c(Cl)c1)N1CCC(CN2CCC(c3c[nH]c4cc5c(cc34)OCO5)CC2)CC1`, the figures for the Inhibition in test [1], in test [2] and in test [3] were 100%, 75% and 41%, respectively.

For the molecule `CS(=O)(=O)Nc1ccc2c(C3CCN(CC4CCN(C(=O)/C=C/c5ccc(Cl)c(Cl)c5)CC4)CC3)c[nH]c2c1`, the Inhibition in test [1] is recorded as 99%; in test [2], 70%; in test [3], 28%.

Consider `CO[C@@H]1C[C@@H](C(=O)Nc2ccccc2)N(c2ccc(C#N)c3ccccc23)C1`, for which the figures for the Inhibition in test [1], in test [2] and in test [3] were 98%, 100% and 7%, respectively.

With `COC(=O)c1ccc(CC(C)NCC(O)c2cccc(C(F)(F)F)c2)c(OC)c1` (stereo unspecified), the Inhibition turned out to be 100% in test [1], 98% in test [2] and 5% in test [3].

Take `COCCNCc1ccc(-c2cccc(CN(C(=O)CCC3CCCC3)C3CCN(Cc4ccccc4)CC3)c2)cc1.O=C(O)C(F)(F)F`: the Inhibition in test [1] is 91%; in test [2] it was 86%; in test [3], 50%.

In the case of `COc1ccc2[nH]cc(C3CCN(Cc4ccc(NC(=O)c5ccc(-c6ccccc6)cc5)cc4)CC3)c2c1`, the Inhibition in test [1] is on record as 100%; in test [2], 72%; in test [3] it was 24%.

For the molecule `O=C(/C=C/c1ccc(Cl)c(Cl)c1)N1CCC(CN2CCC(c3c[nH]c4ccccc34)C(O)C2)CC1` (stereo unspecified), the results for the Inhibition in test [1], in test [2] and in test [3] were 99%, 14% and 37%, respectively.

As to `CSc1nccc(-c2ccc(S(=O)(=O)NC3CCC(CN4CCC(c5c[nH]c6ccccc56)CC4)CC3)s2)n1` (stereo unspecified), the Inhibition in test [1] was 100%; in test [2], 33% and 67%; in test [3], 61% and 36%.

On to `CC(Cc1ccc(OCCCCOc2ccccc2)cc1)NCCCN1CCOCC1` (stereo unspecified), for which the values for the Inhibition in test [1], in test [2] and in test [3] were 98%, 78% and 98%, respectively.

Take `CC(=O)C1(c2ccccc2)CCN(CCC2(c3ccc(Cl)c(Cl)c3)CN(C(=O)Nc3cccc(C(F)(F)F)c3)CCO2)CC1` (stereo unspecified): the Inhibition is listed as 95% in test [1], 66% in test [2] and 24% in test [3].

`CN(C)c1cccc(NC(=O)NC2N=C(c3ccccc3)c3ccccc3N(CC(=O)N(C)c3ccccc3)C2=O)c1` (stereo unspecified): the Inhibition in test [1] came out at 99%; in test [2] it was 80%; in test [3] it was 1%.

Regarding `COc1nc(N)ncc1C(=O)NC1CN2CCC1CC2` (stereo unspecified), the Inhibition in test [1] is listed as 92%; in test [2], 0%; in test [3], 26%.

With `COC(=O)c1ccc(CC(C)NCC(O)c2cccc(C(F)(F)F)c2)c(Cl)c1` (stereo unspecified), the Inhibition came out at 99% in test [1], 98% in test [2] and 0% in test [3].

For the molecule `COc1ccc(CN2CCN(CCOC(c3ccccc3)c3ccccc3)CC2)c(O)c1`, the Inhibition in test [1] was determined as 96%; in test [2], 84%; in test [3], 19%.

Regarding `CC(=O)C1(c2ccccc2)CCN(CCC(NC(=O)c2cc(C(F)(F)F)cc(C(F)(F)F)c2)c2ccc(Cl)c(Cl)c2)CC1.Cl` (stereo unspecified), the Inhibition came to 91% in test [1], 82% in test [2] and 9% in test [3].

As to `Cc1ccc(CC(C)NCC(O)c2cccc([N+](=O)[O-])c2)cc1` (stereo unspecified), the Inhibition in test [1] is 97%; in test [2], 85%; in test [3], 0%.

`Br.CC[C@H]1CN2CC[C@H]1C[C@H]2[C@H](O)c1ccnc2ccc(C#N)cc12`: the Inhibition in test [1] was determined as 100%; in test [2], 55%; in test [3] it was 0%.

Consider `C#CCN1CCC2=C(C1)c1c(O)cc(C(C)C(C)CCc3ccc(F)cc3)cc1OC2(C)C` (stereo unspecified), for which the Inhibition in test [1] was determined as 100%; in test [2] it was 99%; in test [3], 10%.

As for `COc1ccccc1CC(C)NCC(O)c1cccc(Cl)c1` (stereo unspecified), the values for the Inhibition in test [1], in test [2] and in test [3] were 97%, 98% and 13%, respectively.

In the case of `O=C(NC1CCC(CN2CCC(c3c[nH]c4ccccc34)CC2)CC1)c1cc(-c2ccc(F)cc2F)ccc1O` (stereo unspecified), the values for the Inhibition in test [1], in test [2] and in test [3] were 100%, 100% and 30%, respectively.

`O=C(/C=C/c1ccc(Cl)c(Cl)c1)Nc1cccc(CN2CCC(c3c[nH]c4ccccc34)CC2)c1`: the Inhibition is recorded as 99% in test [1], 91% in test [2] and 15% in test [3].

On to `S=C(NCCc1ccc(Cl)cc1)NC1CCC(CN2CCC(c3c[nH]c4ccccc34)CC2)CC1` (stereo unspecified), for which the Inhibition in test [1] is 100%; in test [2], 84% and 34%; in test [3], 42% and 37%.
